This note sets out measurements from PubChem BioAssay (Tox21).

Inconclusive results are not listed. A call without a number means that no potency is given here. Active and inactive are the calls of the source. Calls come from the whole dose curve.
Potency is the fitted concentration of half-maximal effect.

The nature of the assay: qHTS assay to identify small molecule agonists of H2AX - cell viability counter screen (AID 1224847). Note: nearly all actives have a fitted effect of over 30% in size. Particulars: CHO-K1 viability, CellTiter-Glo luminescence, 3 h; series mostly up to 154 µM. The source says: National Center for Advancing Translational Sciences [NCATS]
NIH Chemical Genomics Center [NCGC]
U.S. Environmental Protection Agency [EPA]
National Institutes of Environmental Health Sciences [NIEHS]
National Toxicology Program [NTP]
U.S. Food and Drug Administration [FDA]
HTRF phospho-H2AX (Ser139) assay (Cisbio Bioassays, US) enables the quantitative detection of the histone variant H2AX when phosphorylated on serine 139. When double-stranded DNA breaks, either by ionizing radiation or endogenous physiological processes, H2AX becomes phosphorylated at Ser139. This phospho-Ser139 serves as a sensitive biomarker for the detection of such breaks, localizing the site of DNA repair. So, HTRF phospho-H2AX Ser139 is a pertinent assay to study genome stability, the cell cycle, DNA repair, and it serves as a biomarker for cancer, and to understand aging. Wild type CHO-K1 cells were used to identify the inducers of Phospho-H2AX Ser 139 from the Tox21 compound collections. Also cytotoxicity of the Tox21 10K compound library against the CHO-K1 cell line was tested by measuring the cell viability using CellTiter-Glo assay (Promega, Madison, WI).
Tox21 Assay Protocol Summary:
The CHO-K1 cells suspended in culture medium containing 10% FBS were dispensed at 1000 cells/ 3 ul/well in 1536-well white wall/solid bottom plates (Greiner Bio-One North America, NC) using a Multidrop Combi (Thermo Fisher Scientific Inc., Waltham, MA). After the assay plates were incubated at 37C overnight, 23 nl of compounds at 15 concentrations (from 5-48 columns) or positive control (from 1 to 4 columns) were transferred to the assay plates using a Pintool station (Wako, San Diego, CA) into each well resulting in a final DMSO concentration of 0.76%. After 3hr incubation at 37C, 3 uL/well CellTiter-Glo luminescent cell viability reagent (Promega Corporation, Madison, WI) was added using a Flying Reagent Dispenser (FRD) (Aurora Discovery, CA). After incubation at room temperature for 30 min, the luminescence intensity was read using a ViewLux plate reader (PerkinElmer, Waltham, MA).
Background: qHTS replaces the single test concentration by a dilution series.
In the case of `Cc1ccsc1/C=C/C1=NCCCN1C`, the Potency entry was “inactive”.

As for `COP(=O)(OC)OC(c1ccc(Cl)cc1)P(=O)(OC)OC` (stereo not given), the Potency result is “inactive”. For `OCCCCC(O)CO` (stereo not given), the Potency result was “inactive”.

Consider `O=C(O)c1ccc(Cl)cc1Cl`, for which the Potency result is “inactive”. For the compound `CCCC/C=C\CCCCCCCCCC=O`, the Potency result was “inactive”.

For the compound `OCCC(F)(F)C(F)(F)C(F)(F)C(F)(F)C(F)(F)C(F)(F)C(F)(F)C(F)(F)F`, the Potency result is “inactive”. On to `CCC(C)NC(N)=O` (stereo not given), for which the Potency result was “inactive”.

`NNc1nnc(NN)c2ccccc12`: the Potency result is “inactive”. For `FC(F)(F)c1ccccc1-n1ccnc1`, the Potency result was “inactive”. As for `CCCOC(OCCC)OCCC`, the entry is “inactive”; as for `Cc1c(I)c(=O)n(-c2ccccc2)n1C`, “inactive”; as for `CC(COC(C)(C)C)OCCCO` (stereo not given), “inactive”. For `CCOC(=O)[C@H](CCc1ccccc1)N[C@@H](C)C(=O)N1C(=O)N(C)C[C@H]1C(=O)O`, the Potency result was “inactive”. On to `CC(=C(CCOC(=O)C(C)C)SSC(CCOC(=O)C(C)C)=C(C)N(C=O)Cc1cnc(C)nc1N)N(C=O)Cc1cnc(C)nc1N`, for which the Potency entry was “inactive”.

As to `O=C1c2ccccc2C(=O)N1CCl`, the Potency result was “inactive”. For `CCN(C)C(=O)Oc1cccc([C@H](C)N(C)C)c1`, the Potency result was “inactive”.

As for `Cc1cc(NC(=O)C2=C(O)c3ccccc3S(=O)(=O)N2C)no1`, the Potency result was “inactive”. On to `C=C(C)C(=O)OCCN(CC)CC`, for which the Potency entry is “inactive”. Take `c1ccc2c(c1)ccc1c3ccccc3ccc21`: the Potency result is “inactive”. `CC(C)(C)c1nnc(NS(=O)(=O)c2ccc(N)cc2)s1`: the Potency entry is “inactive”. Take `CC1(C)S[C@@H]2[C@H](N=CN3CCCCCC3)C(=O)N2[C@H]1C(=O)O`: the Potency result was “inactive”. To `CCCC/C=C/C=C\C=O` belongs 1600 nM (active); to `CC(C)NCC(O)COc1cccc2[nH]ccc12` (stereo not given), “inactive”. For `CC(=O)Nc1ccc(S(=O)(=O)Cl)cc1`, the Potency result is “inactive”.

`COc1cc(C(=S)N2CCOCC2)cc(OC)c1OC`: the Potency result is “inactive”.

Turning to `CC(N)C(=O)OC(C)(C)Cc1ccc(Cl)cc1` (stereo not given), the Potency result was “inactive”. As for `Oc1ccccc1-c1nnco1`, the entry is “inactive”; as for `CN(C)c1ccc(C=O)cc1`, “inactive”; as for `CCOC(=O)c1ccc(OC(=O)CCCCCN=C(N)N)cc1`, “inactive”. Consider `Nc1ncnc(Nc2ccccc2)n1`, for which the Potency result is “inactive”. With `Nc1cccc(O)c1`, the Potency entry was “inactive”. For the compound `Cc1ccc(C=O)cc1C`, the Potency result is “inactive”. As for `OC[C@H](Cc1cccc(O)c1)[C@H](CO)Cc1cccc(O)c1`, the Potency result was “inactive”.

For `OCCN(CCO)c1cccc(Cl)c1`, the Potency entry is “inactive”.

With `C[C@@H]1O[C@@H](O[C@@H]2[C@@H](O)[C@H](OCCc3ccc(O)c(O)c3)O[C@H](CO[C@@H]3O[C@H](CO)[C@@H](O)[C@H](O)[C@H]3O)[C@H]2OC(=O)/C=C/c2ccc(O)c(O)c2)[C@H](O)[C@H](O)[C@H]1O`, the Potency result was “inactive”. To `CN1C(C)(C)CCCC1(C)C` belongs “inactive”. Consider `COc1ccc2nc(SCc3ncc(C)c(OC)c3C)[nH]c2c1`, for which the Potency result was “inactive”. On to `CC(C)CCCCOC(=O)c1ccccc1C(=O)OCCCCC(C)C`, for which the Potency result was “inactive”. Regarding `COCCOC(=O)C1=C(C)NC(C)=C(C(=O)OC(C)C)C1c1cccc([N+](=O)[O-])c1` (stereo not given), the Potency result is “inactive”. With `CCCCC(CC)COCCO` (stereo not given), the Potency entry is “inactive”.
